Experimental data: PubChem BioAssay AID687022 (Broad Institute, 2013)
About 360 (36%) of roughly 1,000 compounds were called active. Only a sample is shown. A number with no mark means an inactive call.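 Rule for the calls: active = Fitted curve of melting temperature shift crosses the 1.0 threshold at or below the sample's highest valid tested concentration; inconclusive = Flat fit with activity 30 to 70, or invalid fit; inactive = Opposite direction, flat within 30, or no crossing.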

Each compound was assayed against Fibroblast growth factor 22 (Homo sapiens) (UniProt Q9HCT0) (assay: binders of human FGF22 protein, dose response, FGF22 synaptogenesis inhibitor project, biophysical, thermal shift, cherry-pick (AID 687022; note: reference of the scale not given here)). Details: recombinant FGF22 thermal shift, SYPRO orange melting; series mostly up to 38 µM.
Sequence of Fibroblast growth factor 22 (Homo sapiens) (Q9HCT0 whole entry, looked up): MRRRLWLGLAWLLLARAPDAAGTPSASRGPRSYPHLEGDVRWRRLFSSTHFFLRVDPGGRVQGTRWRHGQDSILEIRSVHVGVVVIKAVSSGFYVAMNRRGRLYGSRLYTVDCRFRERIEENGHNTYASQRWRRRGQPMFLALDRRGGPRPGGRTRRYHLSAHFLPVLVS
`Cc1[nH]c(=O)[nH]c(=O)c1S(=O)(=O)Nc1cccc([N+](=O)[O-])c1C` was tested, and the Tm shift activity was “inactive”.
`CCCNC(=O)N1CC(=O)N2[C@H](C1)[C@@H](c1ccc(-c3cccc(C)c3)cc1)[C@@H]2CO` was tested, and the Tm shift activity was “inactive”.
With `O=c1cc[nH]c2ccc(Cl)cc12` the Tm shift activity was “inactive”.
`CC(=O)c1cccc(NC(=O)C2CCCN2S(=O)(=O)c2cccs2)c1` (stereo not drawn) was tested, and the Tm shift activity was “inactive”.
In the case of `COc1ccc(CCC(C)NC(=O)Cc2ccc(OC)c(OC)c2)c(OC)c1` (stereo not drawn), the Tm shift activity is reported as “inactive”.
For `CCCN(C)C[C@H]1Oc2cc(-c3ccncc3)ccc2S(=O)(=O)N([C@H](C)CO)C[C@H]1C`, the Tm shift activity was “inactive”.
With `O=C1C2C(C(=O)N1CCc1ccccc1)C1C=CC2C12CC2` (stereo not drawn) the Tm shift activity was “inactive”.
In the case of `CCOC(=O)C1CCC(CNCc2ccccc2C)CC1` (stereo not drawn), the Tm shift activity is reported as “inactive”.
For `N#CCSc1n[nH]c2nc3c(c(=O)n12)C1(CCCCC1)Cc1ccccc1-3`, the Tm shift activity was “inactive”.
For `COc1cc(C(=O)NC(=S)Nc2ccccc2[N+](=O)[O-])cc(OC)c1OC`, the Tm shift activity was “inactive”.
In the case of `C/C(=N\NC(=O)CNC(=O)c1ccncc1)c1ccc(C)cc1`, the Tm shift activity is reported as “inactive”.
For `CN(CC(=O)Nc1ccccc1Cl)C(=O)COC(=O)c1nc(Cl)ccc1Cl`, the Tm shift activity was “inactive”.
With `CCn1c(O)c(C=NCc2ccccc2)sc1=S` the Tm shift activity was “inactive”.
For `C[C@@H]1CN([C@H](C)CO)C(=O)Cc2cc(NS(C)(=O)=O)ccc2O[C@@H]1CN(C)Cc1ccc(C(=O)O)cc1`, the Tm shift activity was “inactive”.
With `CC(C)CC#Cc1cnc2c(c1)C(=O)N([C@@H](C)CO)C[C@H](C)[C@@H](CN(C)Cc1ccccn1)O2` the Tm shift activity was “inactive”.
`O=C(CCc1ccc(S(=O)(=O)N2CCOCC2)cc1)Nc1ccccc1F` was tested, and the Tm shift activity was “inactive”.
In the case of `C/C=C/c1ccc([C@@H]2[C@H](C#N)N(C(=O)CN3CCOCC3)[C@H]2CO)cc1`, the Tm shift activity is reported as “inactive”.
`COc1cc(CCC(=O)OCC(=O)Nc2ccc(C)cc2Br)cc(OC)c1OC` was tested, and the Tm shift activity was “inactive”.
With `CN1CCN(C(=O)C[C@@H]2CC[C@H]3[C@@H](COC[C@H](O)CN3CC3CCCCC3)O2)CC1` the Tm shift activity was “inactive”.
In the case of `C[C@H]1CN([C@@H](C)CO)S(=O)(=O)c2ccc(/C=C/c3ccccc3)cc2O[C@@H]1CN(C)Cc1ccc(C(=O)O)cc1`, the Tm shift activity is reported as “inactive”.
`CCCC#Cc1ccc2c(c1)O[C@H](CN(C)C(C)=O)[C@@H](C)CN([C@@H](C)CO)S2(=O)=O` was tested, and the Tm shift activity was “inactive”.
For `C[C@H]1CN([C@@H](C)CO)S(=O)(=O)c2ccc(C#Cc3ccncc3)cc2O[C@H]1CN(C)C(=O)Nc1ccc2c(c1)OCO2`, the Tm shift activity was “inactive”.
`COc1cc(C2C(C#N)=C(N)Oc3n[nH]c(-c4cccnc4)c32)cc(Br)c1O` (stereo not drawn) was tested, and the Tm shift activity was “inactive”.
For `C[C@@H]1CN([C@@H](C)CO)C(=O)CCCn2nncc2CO[C@H]1CN(C)Cc1ccccc1C(=O)O`, the Tm shift activity was “inactive”.
In the case of `CCN1C(=O)c2cccc3c(S(=O)(=O)Nc4ccc(O)c(C(=O)O)c4)ccc1c23`, the Tm shift activity is reported as 0.895% [at 5 µM].
For `O=C(COc1ccc(S(=O)(=O)Nc2ccccc2)cc1)NCc1ccncc1`, the Tm shift activity was “inactive”.
In the case of `CN(C)CCN1C(=O)C2C3C=CC(C3)C2C1=O` (stereo not drawn), the Tm shift activity is reported as “inactive”.
For `COCC(=O)N(C)C[C@H]1Oc2cc(C#Cc3ccccc3)ccc2S(=O)(=O)N([C@H](C)CO)C[C@H]1C`, the Tm shift activity was “inactive”.
With `O=C(NCC[C@@H]1CC[C@@H](NC(=O)C2CCOCC2)[C@H](CO)O1)Nc1ccc(Cl)cc1` the Tm shift activity was “inactive”.
With `CC(C)NC(=O)Nc1ccc2c(c1)C(=O)N([C@H](C)CO)C[C@H](C)[C@H](CN(C)C(=O)Nc1cccc3ccccc13)O2` the Tm shift activity was “inactive”.
For `O=C(O)C1CSC2(CCN(Cc3ccccc3)CC2)N1` (stereo not drawn), the Tm shift activity was “inactive”.
With `Fc1ccccc1Nc1n[nH]c(=S)s1` the Tm shift activity was “inactive”.
In the case of `O=C(N/N=C/c1cccc(O)c1)c1cc(-c2ccc3c(c2)OCO3)n[nH]1`, the Tm shift activity is reported as “inactive”.
For `COc1cc(/C=N/NC(=O)c2ccncc2)ccc1OCC(=O)Nc1cccc([N+](=O)[O-])c1`, the Tm shift activity was “inactive”.
With `CC(=O)N(C)C[C@@H]1Oc2ncc(C#CC(C)(C)O)cc2C(=O)N([C@@H](C)CO)C[C@H]1C` the Tm shift activity was “inactive”.
In the case of `Cc1nc2cc(C(=O)NCc3ccc4c(c3)OCO4)ccc2n1-c1ccc(Br)cc1`, the Tm shift activity is reported as “inactive”.
With `O=[N+]([O-])c1ccc2oc(/C=C/c3ccc(O)cc3)nc2c1` the Tm shift activity was “inactive”.
`C[C@@H]1CN([C@@H](C)CO)C(=O)c2cc(NS(C)(=O)=O)ccc2O[C@@H]1CN(C)Cc1ccc2c(c1)OCO2` was tested, and the Tm shift activity was “inactive”.
In the case of `C[C@H](CO)N1C[C@H](C)[C@H](CN(C)C(=O)CC2CC2)Oc2ncc(C#CC3(O)CCCC3)cc2C1=O`, the Tm shift activity is reported as “inactive”.
`O=C(NC[C@@H]1[C@H](c2ccccc2)[C@H](CO)N1C(=O)Cc1cccnc1)C1CC1` was tested, and the Tm shift activity was “inactive”.
With `CCc1cccc(NS(=O)(=O)c2ccc3c(c2)NC(=O)CC(=O)N3)c1` the Tm shift activity was “inactive”.
`CCC(=O)N1CC2(C1)[C@H](c1ccc(-c3cccc(C)c3)cc1)[C@@H](CO)N2S(C)(=O)=O` was tested, and the Tm shift activity was “inactive”.
In the case of `O=C(C1CCOCC1)N1C[C@@H]2[C@H](c3ccccc31)[C@@H](CO)N2Cc1ccccc1`, the Tm shift activity is reported as “inactive”.
With `CC(OC(=O)c1ccccc1)C(=O)NCCC1=CCCCC1` (stereo not drawn) the Tm shift activity was “inactive”.
For `O=C(COc1cccc(Cl)c1)NCC(c1cccs1)N1CCOCC1` (stereo not drawn), the Tm shift activity was “inactive”.
In the case of `Cc1cccc(NC(=O)COc2coc(CN3CCc4ccccc4C3)cc2=O)c1`, the Tm shift activity is reported as “inactive”.
In the case of `c1ccc(NCc2ccccn2)cc1`, the Tm shift activity is reported as “inactive”.
With `CN1CCN(C(=O)C[C@H]2C=C[C@@H](NC(=O)c3ccc4c(c3)OCO4)[C@H](CO)O2)CC1` the Tm shift activity was “inactive”.
`CN(C)S(=O)(=O)n1cnc([C@@H]2[C@@H]3C(=O)OC[C@@H]3C[C@]23N=CN(Cc2ccccc2)C3=O)c1` was tested, and the Tm shift activity was “inactive”.
`Cc1nc2ccc(NC(=O)c3cc([N+](=O)[O-])cc([N+](=O)[O-])c3Cl)cc2s1` was tested, and the Tm shift activity was “inactive”.
In the case of `O=[N+]([O-])c1ccc2nc(-c3ccc(Cl)cc3)[nH]c2c1`, the Tm shift activity is reported as “inactive”.
In the case of `O=C(Nc1cccc2ccccc12)c1cccc([N+](=O)[O-])c1`, the Tm shift activity is reported as “inactive”.
`COc1cc([N+](=O)[O-])ccc1NC(=O)CN1CCCC1` was tested, and the Tm shift activity was “inactive”.
In the case of `CCc1ccc(NC(=O)c2ccc(-n3cncn3)c([N+](=O)[O-])c2)cc1`, the Tm shift activity is reported as “inactive”.
In the case of `CN=C1NN=C(c2cc(C)n(-c3c(C)n(C)n(-c4ccccc4)c3=O)c2C)CS1`, the Tm shift activity is reported as “inactive”.
In the case of `Cc1ccc(-c2c[n+](CC(=O)Nc3ccc(C)cc3C)c3n2CCC3)cc1`, the Tm shift activity is reported as “inactive”.
In the case of `Cn1cccc1/C=N/NC(=O)Cc1cccc2ccccc12`, the Tm shift activity is reported as “inactive”.
In the case of `COC(=O)Cc1n[nH]c(=O)c2ccccc12`, the Tm shift activity is reported as “inactive”.
In the case of `O=C(NCCc1c[nH]c2ccccc12)C(=O)NCC1CCCO1` (stereo not drawn), the Tm shift activity is reported as “inactive”.
In the case of `N#CCC(=O)Nc1ccc(C(=O)NCCc2c[nH]c3ccccc23)cc1`, the Tm shift activity is reported as “inactive”.
`COc1cccc(S(=O)(=O)Nc2ccc3c(c2)[C@@H]2C[C@H](CC(=O)NC4CCCCC4)O[C@@H](CO)[C@@H]2O3)c1` was tested, and the Tm shift activity was “inactive”.
`C=CCC1c2cccc(C(=O)O)c2C(=O)N1c1cccc(OC)c1` (stereo not drawn) was tested, and the Tm shift activity was “inactive”.
`COCC(=O)Nc1ccc2c(c1)[C@H]1C[C@@H](CC(=O)NCc3ccccn3)O[C@H](CO)[C@H]1O2` was tested, and the Tm shift activity was “inactive”.
For `CCOC(=O)c1c(C)oc2cc(Br)c(O)c(Br)c12`, the Tm shift activity was “inactive”.
With `C[C@H]1CN([C@@H](C)CO)C(=O)c2cc(NS(=O)(=O)c3ccc(Cl)cc3)ccc2O[C@@H]1CN(C)C(=O)Nc1ccc2c(c1)OCO2` the Tm shift activity was “inactive”.
With `CCC(=O)N1[C@H](CO)[C@@H](c2ccccc2)[C@H]1CN(C)C(=O)CN1CCOCC1` the Tm shift activity was “inactive”.
In the case of `O=C(c1cccc(F)c1)N1C[C@H]2[C@@H](c3ccccc31)[C@@H](CO)N2C(=O)c1ccccn1`, the Tm shift activity is reported as “inactive”.
In the case of `CCOc1ccc(NC(=O)c2cccc(-n3cccc3)c2)cc1S(=O)(=O)N1CCOCC1`, the Tm shift activity is reported as “inactive”.
In the case of `CC(C)NC(=O)N1[C@H](CO)[C@H](c2ccccc2-c2ccc(F)cc2)[C@@H]1C#N`, the Tm shift activity is reported as “inactive”.
In the case of `O=C(O)C1CCN(S(=O)(=O)Cc2ccccc2)CC1`, the Tm shift activity is reported as “inactive”.
For `COc1ccc(NC(=O)CN(c2ccc(C(C)C)cc2)S(=O)(=O)c2c(C)noc2C)cc1OC`, the Tm shift activity was “inactive”.
For `CO[C@@H]1CN(C)C(=O)c2cc(NC(=O)C3CCCC3)ccc2OC[C@H](C)N(CCC(F)(F)F)C[C@H]1C`, the Tm shift activity was “inactive”.
`NS(=O)(=O)c1ccc2c(c1)C(=NO)c1cc(S(N)(=O)=O)ccc1-2` was tested, and the Tm shift activity was “inactive”.
`Oc1c(CN2CCOCC2)cc(CN2CCOCC2)c(O)c1O` was tested, and the Tm shift activity was “inactive”.
In the case of `O=C(Nc1ccccc1Cl)N1[C@H](CO)[C@@H]2c3ccccc3NC[C@@H]21`, the Tm shift activity is reported as “inactive”.
`COc1ccc(NS(=O)(=O)c2cc(N=Nc3c(O)[nH]c(=O)[nH]c3=O)ccc2Cl)cc1` was tested, and the Tm shift activity was “inactive”.
With `COc1ccccc1C(=O)N1C[C@H]2[C@@H](c3ccccc31)[C@H](CO)N2C(=O)C1CCCCC1` the Tm shift activity was “inactive”.
In the case of `N#C[C@@H]1[C@@H](c2ccc(C3=CCCCC3)cc2)[C@H](CO)N1S(=O)(=O)c1ccccc1`, the Tm shift activity is reported as “inactive”.
For `Cc1cccc(C(=O)NNC(=O)c2ccc(NS(=O)(=O)c3cccs3)cc2)c1C`, the Tm shift activity was “inactive”.
For `COc1ccccc1NC(=O)c1ccc(NC(=O)COC(=O)c2ccc(O)cc2)cc1`, the Tm shift activity was “inactive”.
With `COc1ccccc1N(C)S(=O)(=O)c1ccc(C(=O)Nc2ccc(C(N)=O)cc2)cc1` the Tm shift activity was “inactive”.
`CCC(C)N(C(=O)COc1ccc(-c2nnco2)cc1)C1CCS(=O)(=O)C1` (stereo not drawn) was tested, and the Tm shift activity was “inactive”.
`O=C(Nc1cccc(S(=O)(=O)N2CCCCC2)c1)C1=NN(c2ccccc2)C(=O)CC1` was tested, and the Tm shift activity was “inactive”.
For `COc1cccc(NC(=O)N[C@@H]2CC[C@@H](CC(=O)Nc3ccccc3)O[C@H]2CO)c1`, the Tm shift activity was “inactive”.
In the case of `CN(C)CC(=O)Nc1ccc2c(c1)[C@H]1C[C@@H](CC(=O)NCC3CC3)O[C@H](CO)[C@H]1O2`, the Tm shift activity is reported as “inactive”.
In the case of `COC(=O)[C@]1(C)N[C@H](c2ccc(-c3ccccc3)cc2)[C@@H]2C(=O)N(C)C(=O)[C@@H]21`, the Tm shift activity is reported as “inactive”.
In the case of `Cc1ccc(S(=O)(=O)Nc2ccc3c(c2)CC(=O)N([C@H](C)CO)C[C@@H](C)[C@H](CN(C)C(=O)Nc2ccccc2)O3)cc1`, the Tm shift activity is reported as “inactive”.
In the case of `COc1ccc(C(=O)Nc2ccccc2N2CCOCC2)cc1S(=O)(=O)N1CCOCC1`, the Tm shift activity is reported as “inactive”.
